Results published in the supplement of paper PMC10849652.
Of roughly 8,800 targets only a part is listed; those with a hit were picked by preference. About 0.5% of all pairs of compound and target were hits. A number with no mark means an inactive call.

Assays:
Assay in all cases: log2 fold change, soluble protein after heating vs DMSO (PISA); higher = thermal stabilisation; K562 lysate, 10 uM; active = over 0.2 and 3.5 SD of the protein, either way, in both replicates (recomputed)
ibrutinib = compound: C=CC(=O)N1CCC[C@@H](n2nc(-c3ccc(Oc4ccccc4)cc3)c3c(N)ncnc32)C1 [ibrutinib]
Summary of the method: (§1)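 Quantification was by TMTpro 16plex LC-MS/MS with equalised channel sums, applied to the supernatant after 21,000xg for 90 min. Samples were crude K562 extract at 1 mg/mL protein in PBS pH 7.4 with 1 mM MgCl2, treated with 10 μM compound for 30 min, heated for 3 min across 48°C-58°C, pooled and brought to 0.5% NP-40 at 4°C. Values are log-two fold changes in thermal stability relative to solvent controls, from duplicates.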

[1] = compound: CC(=O)c1cnc2ccc(-c3cc(Cl)c(O)c(Cl)c3)nc2c1N[C@H]1CC[C@H](CN(C)C)CC1
Summary of the method: as §1

ralimetinib = compound: CC(C)(C)Cn1c(N)nc2ccc(-c3[nH]c(C(C)(C)C)nc3-c3ccc(F)cc3)nc21 [ralimetinib]
Summary of the method: as §1

[2] = compound: CC(C)(O)CC(=O)NCCn1ccc2ncnc(Nc3ccc(Oc4cccc(C(F)(F)F)c4)c(Cl)c3)c21
Summary of the method: as §1

[3] = compound: CC(C)C1=C2N=C(C=C(N2N=C1)NCC3=CC=CC=C3)NCCCCCCN
Summary of the method: as §1

[4] = compound: CC1=C(C(CC(=O)N1)C2=CC=C(C=C2)C(F)(F)F)C(=O)NC3=C(C=C4C(=C3)C=NN4)F
Summary of the method: as §1

[5] = compound: CC1=C(C2=C(C=C1)C(=O)C3=CC=CC=C3N2CCCN)C
Summary of the method: as §1

[6] = compound: CC1=C(C=C(C=C1)NC(=O)C2=CC(=CC=C2)C(C)(C)C#N)NC3=CC4=C(C=C3)N=CN(C4=O)C
Summary of the method: as §1

[7] = compound: CC1=C(C=C(C=C1)NC(=O)C2=CC(=CC=C2)N(C)C)NC(=O)C3=CC=C(C=C3)O
Summary of the method: as §1

[8] = compound: CC1=CC=C(C=C1)SC2=C3C=C(SC3=CN=C2)C(=O)N
Summary of the method: as §1

Chain of UniProt Q8WWV3 (Q8WWV3 whole entry, looked up): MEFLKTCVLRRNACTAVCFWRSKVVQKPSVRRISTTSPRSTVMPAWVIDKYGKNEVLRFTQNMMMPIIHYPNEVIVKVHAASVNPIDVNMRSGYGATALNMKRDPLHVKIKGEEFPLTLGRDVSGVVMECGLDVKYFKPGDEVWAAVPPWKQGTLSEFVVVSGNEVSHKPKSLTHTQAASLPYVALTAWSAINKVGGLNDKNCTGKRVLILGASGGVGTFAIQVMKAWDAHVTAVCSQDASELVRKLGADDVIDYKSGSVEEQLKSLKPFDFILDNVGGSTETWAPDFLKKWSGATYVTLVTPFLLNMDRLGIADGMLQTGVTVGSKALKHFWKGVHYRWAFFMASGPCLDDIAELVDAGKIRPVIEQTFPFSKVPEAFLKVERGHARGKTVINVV
Chain of UniProt P35250 (P35250 whole entry, looked up): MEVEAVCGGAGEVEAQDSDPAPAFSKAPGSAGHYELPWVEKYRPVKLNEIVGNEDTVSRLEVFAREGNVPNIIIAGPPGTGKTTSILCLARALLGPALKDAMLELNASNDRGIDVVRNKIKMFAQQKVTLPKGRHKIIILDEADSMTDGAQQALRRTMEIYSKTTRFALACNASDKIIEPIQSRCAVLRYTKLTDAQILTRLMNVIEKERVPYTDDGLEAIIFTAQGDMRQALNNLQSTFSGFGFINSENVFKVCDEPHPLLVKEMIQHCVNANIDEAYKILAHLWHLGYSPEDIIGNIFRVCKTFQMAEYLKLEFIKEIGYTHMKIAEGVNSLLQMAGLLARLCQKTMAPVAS
Chain of UniProt O43819 (O43819 whole entry, looked up): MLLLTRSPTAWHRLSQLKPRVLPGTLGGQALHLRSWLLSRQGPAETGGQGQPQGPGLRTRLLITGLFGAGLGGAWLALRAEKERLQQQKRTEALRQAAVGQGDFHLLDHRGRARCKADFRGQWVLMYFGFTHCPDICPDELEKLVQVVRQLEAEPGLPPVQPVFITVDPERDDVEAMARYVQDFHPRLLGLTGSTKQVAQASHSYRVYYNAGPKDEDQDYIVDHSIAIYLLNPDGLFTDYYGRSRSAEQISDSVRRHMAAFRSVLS
Chain of UniProt Q92930 (Q92930 whole entry, looked up): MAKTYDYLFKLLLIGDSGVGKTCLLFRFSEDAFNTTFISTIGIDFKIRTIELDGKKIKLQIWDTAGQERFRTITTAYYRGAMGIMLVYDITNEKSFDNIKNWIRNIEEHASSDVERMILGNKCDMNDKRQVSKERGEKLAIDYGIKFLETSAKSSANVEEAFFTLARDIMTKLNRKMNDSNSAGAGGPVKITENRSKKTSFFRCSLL
Chain of UniProt Q96HR9 (Q96HR9 whole entry, looked up): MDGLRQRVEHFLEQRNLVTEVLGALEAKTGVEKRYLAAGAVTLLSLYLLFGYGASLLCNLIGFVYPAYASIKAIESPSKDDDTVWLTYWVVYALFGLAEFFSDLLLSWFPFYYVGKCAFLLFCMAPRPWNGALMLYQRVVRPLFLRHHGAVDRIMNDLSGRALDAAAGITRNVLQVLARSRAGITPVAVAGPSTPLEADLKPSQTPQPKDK
Chain of UniProt Q9Y3T6 (Q9Y3T6 whole entry, looked up, one chain of several): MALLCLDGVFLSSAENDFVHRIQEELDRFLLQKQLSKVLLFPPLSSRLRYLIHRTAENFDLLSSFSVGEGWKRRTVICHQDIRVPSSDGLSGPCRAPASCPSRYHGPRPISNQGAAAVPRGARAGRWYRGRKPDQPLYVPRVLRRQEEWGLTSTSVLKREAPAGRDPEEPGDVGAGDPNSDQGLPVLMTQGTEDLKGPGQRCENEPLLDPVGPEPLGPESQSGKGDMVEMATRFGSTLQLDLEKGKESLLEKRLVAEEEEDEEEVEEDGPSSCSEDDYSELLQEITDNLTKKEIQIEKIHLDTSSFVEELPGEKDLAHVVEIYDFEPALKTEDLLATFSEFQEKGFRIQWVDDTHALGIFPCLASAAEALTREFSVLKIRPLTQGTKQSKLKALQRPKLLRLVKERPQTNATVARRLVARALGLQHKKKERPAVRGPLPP
Chain of UniProt P54136 (P54136 whole entry, looked up): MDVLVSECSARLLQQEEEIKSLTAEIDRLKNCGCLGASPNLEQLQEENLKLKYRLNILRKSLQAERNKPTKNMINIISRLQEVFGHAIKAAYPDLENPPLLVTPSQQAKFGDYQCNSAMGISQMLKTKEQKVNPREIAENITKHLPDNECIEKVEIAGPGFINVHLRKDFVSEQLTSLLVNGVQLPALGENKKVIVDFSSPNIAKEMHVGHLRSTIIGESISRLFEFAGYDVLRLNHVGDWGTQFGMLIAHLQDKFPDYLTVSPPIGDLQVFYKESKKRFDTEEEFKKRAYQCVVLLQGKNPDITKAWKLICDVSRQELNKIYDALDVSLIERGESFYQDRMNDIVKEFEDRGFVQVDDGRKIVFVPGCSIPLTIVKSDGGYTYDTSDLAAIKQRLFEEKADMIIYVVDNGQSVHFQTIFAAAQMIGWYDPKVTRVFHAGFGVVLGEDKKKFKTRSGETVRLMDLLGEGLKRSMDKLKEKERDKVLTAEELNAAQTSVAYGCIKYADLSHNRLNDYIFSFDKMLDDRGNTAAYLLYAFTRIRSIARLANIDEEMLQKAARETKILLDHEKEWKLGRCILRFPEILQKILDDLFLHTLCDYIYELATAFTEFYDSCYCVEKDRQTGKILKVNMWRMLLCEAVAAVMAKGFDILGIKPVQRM
Chain of UniProt Q9H0U4 (Q9H0U4 whole entry, looked up): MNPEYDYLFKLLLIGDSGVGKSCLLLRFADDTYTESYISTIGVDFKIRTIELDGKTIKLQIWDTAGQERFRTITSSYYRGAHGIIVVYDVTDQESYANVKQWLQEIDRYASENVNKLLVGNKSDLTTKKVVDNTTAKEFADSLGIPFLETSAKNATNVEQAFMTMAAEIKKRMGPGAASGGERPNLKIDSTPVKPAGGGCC
Chain of UniProt Q9NR31 (Q9NR31 whole entry, looked up): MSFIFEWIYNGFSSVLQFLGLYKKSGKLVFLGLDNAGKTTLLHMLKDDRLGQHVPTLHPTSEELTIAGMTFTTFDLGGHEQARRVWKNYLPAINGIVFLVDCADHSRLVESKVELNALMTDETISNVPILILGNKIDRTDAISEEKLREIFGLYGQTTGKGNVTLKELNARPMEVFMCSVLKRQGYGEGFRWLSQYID
Chain of UniProt Q8NC42 (Q8NC42 whole entry, looked up): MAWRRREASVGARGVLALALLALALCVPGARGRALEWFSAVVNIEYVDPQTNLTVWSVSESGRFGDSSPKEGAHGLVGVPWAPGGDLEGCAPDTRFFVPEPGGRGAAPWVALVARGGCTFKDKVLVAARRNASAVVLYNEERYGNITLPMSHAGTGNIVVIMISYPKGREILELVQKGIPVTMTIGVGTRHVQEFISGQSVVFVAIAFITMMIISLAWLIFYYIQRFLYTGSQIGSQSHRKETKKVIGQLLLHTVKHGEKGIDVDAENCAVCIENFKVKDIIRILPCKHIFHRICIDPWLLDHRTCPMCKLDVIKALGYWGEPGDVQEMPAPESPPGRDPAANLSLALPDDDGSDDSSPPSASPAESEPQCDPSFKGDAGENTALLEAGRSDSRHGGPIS
Chain of UniProt Q8TBN0 (Q8TBN0 whole entry, looked up): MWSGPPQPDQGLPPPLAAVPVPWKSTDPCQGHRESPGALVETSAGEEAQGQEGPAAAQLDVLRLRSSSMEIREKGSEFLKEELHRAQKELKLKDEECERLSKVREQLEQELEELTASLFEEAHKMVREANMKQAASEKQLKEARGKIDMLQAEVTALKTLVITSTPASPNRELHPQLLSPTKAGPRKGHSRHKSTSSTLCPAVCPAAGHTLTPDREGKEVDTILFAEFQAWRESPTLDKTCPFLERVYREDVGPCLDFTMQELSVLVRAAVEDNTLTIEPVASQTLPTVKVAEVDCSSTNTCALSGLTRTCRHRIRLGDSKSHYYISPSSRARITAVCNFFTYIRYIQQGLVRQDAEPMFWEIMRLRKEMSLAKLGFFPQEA
Chain of UniProt Q9H1K0 (Q9H1K0 whole entry, looked up): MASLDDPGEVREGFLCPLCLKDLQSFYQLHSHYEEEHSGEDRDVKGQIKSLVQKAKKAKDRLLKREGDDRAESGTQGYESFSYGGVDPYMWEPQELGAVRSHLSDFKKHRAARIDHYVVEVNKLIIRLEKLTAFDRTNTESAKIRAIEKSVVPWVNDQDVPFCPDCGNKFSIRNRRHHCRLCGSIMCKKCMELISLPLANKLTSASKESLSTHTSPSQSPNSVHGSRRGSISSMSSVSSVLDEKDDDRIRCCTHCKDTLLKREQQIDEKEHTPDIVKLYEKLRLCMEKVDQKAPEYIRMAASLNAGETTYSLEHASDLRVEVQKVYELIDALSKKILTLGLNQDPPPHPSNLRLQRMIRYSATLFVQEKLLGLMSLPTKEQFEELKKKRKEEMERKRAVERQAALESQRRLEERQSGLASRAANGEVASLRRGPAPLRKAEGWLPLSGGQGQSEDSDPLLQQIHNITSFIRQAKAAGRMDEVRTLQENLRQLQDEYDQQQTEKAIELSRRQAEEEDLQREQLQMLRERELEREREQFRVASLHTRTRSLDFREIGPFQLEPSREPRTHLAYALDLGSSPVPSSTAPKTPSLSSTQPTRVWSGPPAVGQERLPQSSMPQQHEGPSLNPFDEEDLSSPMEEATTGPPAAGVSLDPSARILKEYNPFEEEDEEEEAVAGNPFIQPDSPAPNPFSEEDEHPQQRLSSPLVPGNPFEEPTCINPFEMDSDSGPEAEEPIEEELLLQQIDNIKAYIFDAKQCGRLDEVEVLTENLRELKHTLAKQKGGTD
Chain of UniProt O43502 (O43502 whole entry, looked up): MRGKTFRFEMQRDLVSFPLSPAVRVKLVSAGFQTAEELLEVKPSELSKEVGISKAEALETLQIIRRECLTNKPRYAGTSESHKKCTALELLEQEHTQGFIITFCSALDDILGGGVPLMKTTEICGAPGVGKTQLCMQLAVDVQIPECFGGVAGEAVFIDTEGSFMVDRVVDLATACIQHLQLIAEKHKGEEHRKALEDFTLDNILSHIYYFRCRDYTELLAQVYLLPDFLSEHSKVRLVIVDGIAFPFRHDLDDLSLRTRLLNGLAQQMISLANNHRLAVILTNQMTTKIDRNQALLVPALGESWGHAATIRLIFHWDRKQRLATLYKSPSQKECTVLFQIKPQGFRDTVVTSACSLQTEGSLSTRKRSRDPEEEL

Target	log2 fold change (ibrutinib)	log2 fold change [1]	log2 fold change (ralimetinib)	log2 fold change [2]	log2 fold change [3]	log2 fold change [4]	log2 fold change [5]	log2 fold change [6]	log2 fold change [7]	log2 fold change [8]
RNF168 (UniProt Q8IYW5)	0.155	0.144	0.004	-0.041	-0.034	-0.071	0.031	0.026	-0.04	0.011
RNF40 (UniProt O75150)	0.048	-0.014	0.033	-0.015	-0.023	0.007	-0.01	-0.001	-0.006	0.004
RAD51C (UniProt O43502)	-0.015	0.055	0.044	0.009	0.067	-0.015	-0.039	0	-0.037	-0.051
RARS (UniProt P54136)	-0.001	-0.003	0.062	0.048	0.033	-0.019	0.015	-0.003	0.06	0.033
RPS26P11 (UniProt Q5JNZ5)	-0.037	0.004	0.008	-0.034	-0.019	-0.013	-0.034	0.024	0.025	0.016
RTN4IP1 (UniProt Q8WWV3)	0.073	0.02	0.012	0.028	-0.042	-0.398 (active)	-0.011	-0.008	-0.015	-0.033
RFC2 (UniProt P35250)	0.009	0.018	0.036	0.044	-0.002	-0.001	0.011	0.008	0.048	-0.001
RAB21 (UniProt Q9UL25)	0.026	-0.004	0.057	-0.02	-0.002	0.019	0.021	-0.023	-0.002	0.015
SAR1A (UniProt Q9NR31)	-0.082	-0.105	0.027	-0.028	0.026	0.163	-0.042	0.021	-0.045	0.112
RALGAPB (UniProt Q86X10)	0.066	-0.002	0.033	-0.038	0.003	-0.048	0.029	0.065	0.032	0.01
RAB8B (UniProt Q92930)	-0.03	-0.018	-0.035	-0.013	-0.003	0.051	-0.001	0.01	0.099	-0.06
REEP6 (UniProt Q96HR9)	-0.026	-0.026	0.018	-0.029	-0.067	-0.006	-0.066	0.084	0.055	0.038
RBM23 isoform 2 (UniProt Q86U06)	-0.125	-0.014	0.041	-0.096	0.081	0.151	-0.122	0.112	-0.022	0.05
RAB1B (UniProt Q9H0U4)	-0.011	-0.01	-0.014	-0.012	-0.006	0.02	-0.014	-0.036	-0.011	-0.006
RYR1 (UniProt P21817)	0.091	0.008	-0.028	-0.012	-0.088	–	-0.014	0.195	-0.032	0.013
RECQL5 (UniProt O94762)	0.014	-0.335	0.035	-0.015	0.055	0.03	-0.066	-0.044	0.035	-0.001
RAD54L2 (UniProt Q9Y4B4)	-0.005	0.23	–	–	-0.073	0.131	-0.051	0.031	–	0.094

Target	log2 fold change (ibrutinib)	log2 fold change [1]	log2 fold change (ralimetinib)	log2 fold change [2]	log2 fold change [3]	log2 fold change [4]	log2 fold change [5]	log2 fold change [6]	log2 fold change [7]	log2 fold change [8]
RTTN (UniProt Q86VV8)	0.095	0.155	0.145	-0.137	0.379	-0.053	0.015	–	-0.004	0.112
SCML2 (UniProt Q9UQR0)	-0.011	0.028	0.004	0.034	-0.011	0.011	-0.012	-0.015	-0.006	0.109
RAB3IL1 (UniProt Q8TBN0)	0.03	-0.035	0.021	-0.022	0.004	0.116	-0.006	0.02	-0.024	0.003
RAD54L (UniProt Q92698)	-0.081	0.035	-0.062	-0.224	0.085	0	0.039	–	0.054	0.059
RETSAT (UniProt Q6NUM9)	-0.091	0.073	-0.057	-0.134	0.07	–	-0.113	0.226	-0.015	-0.24
RPS6KB1 (UniProt P23443)	0.024	0.355 (active)	0.026	0.007	-0.027	0	0.01	-0.029	-0.01	-0.001
RBSN (UniProt Q9H1K0)	0.018	0.043	-0.014	-0.007	0.043	0.025	-0.032	0.044	0.003	0.035
RAC2 (UniProt P15153)	0.094	-0.04	0.07	-0.027	0.047	-0.005	0.017	-0.022	0.045	-0.014
SAMD4A (UniProt Q9UPU9)	-0.014	0.052	0.395	0.097	0.094	–	-0.008	0.025	0.196	0.088
SEC24D isoform 2 (UniProt O94855)	0.005	-0.024	0.01	-0.018	0	-0.009	-0.011	0.019	-0.035	0.023
SDHA (UniProt P31040)	-0.015	0	0.043	0.049	-0.01	0.004	0.008	0.014	-0.015	0.002
SCO2 (UniProt O43819)	-0.021	-0.065	-0.02	-0.142	0	-0.258	-0.009	0.017	0.01	-0.117
R3HCC1 (UniProt Q9Y3T6)	0.02	0.058	0.016	-0.028	-0.045	0.022	-0.061	0.017	-0.001	0.025
RNF149 (UniProt Q8NC42)	0.04	0.023	0.044	-0.041	-0.005	-0.021	0.001	-0.014	0.113	0.06
RAD50 isoform 2 (UniProt Q92878)	0.002	-0.01	0.01	0.018	0	-0.001	0.03	0	0.017	-0.006
RPAP1 (UniProt Q9BWH6)	-0.016	0.049	0.02	-0.015	-0.037	0.011	-0.002	-0.013	0.007	-0.033
